According to ChEMBL document CHEMBL1961873, “Compounds: GSK PKIS; Assays: Nanosyn kinase panel” (2012):

How the values were obtained:
[1] = target: T1, Inhibitor of nuclear factor kappa-B kinase subunit epsilon (Homo sapiens) (UniProt Q14164); conditions: at 1 µM;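 further: reported values are averaged percent inhibition figures against human IKKε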
T1 sequence (whole entry): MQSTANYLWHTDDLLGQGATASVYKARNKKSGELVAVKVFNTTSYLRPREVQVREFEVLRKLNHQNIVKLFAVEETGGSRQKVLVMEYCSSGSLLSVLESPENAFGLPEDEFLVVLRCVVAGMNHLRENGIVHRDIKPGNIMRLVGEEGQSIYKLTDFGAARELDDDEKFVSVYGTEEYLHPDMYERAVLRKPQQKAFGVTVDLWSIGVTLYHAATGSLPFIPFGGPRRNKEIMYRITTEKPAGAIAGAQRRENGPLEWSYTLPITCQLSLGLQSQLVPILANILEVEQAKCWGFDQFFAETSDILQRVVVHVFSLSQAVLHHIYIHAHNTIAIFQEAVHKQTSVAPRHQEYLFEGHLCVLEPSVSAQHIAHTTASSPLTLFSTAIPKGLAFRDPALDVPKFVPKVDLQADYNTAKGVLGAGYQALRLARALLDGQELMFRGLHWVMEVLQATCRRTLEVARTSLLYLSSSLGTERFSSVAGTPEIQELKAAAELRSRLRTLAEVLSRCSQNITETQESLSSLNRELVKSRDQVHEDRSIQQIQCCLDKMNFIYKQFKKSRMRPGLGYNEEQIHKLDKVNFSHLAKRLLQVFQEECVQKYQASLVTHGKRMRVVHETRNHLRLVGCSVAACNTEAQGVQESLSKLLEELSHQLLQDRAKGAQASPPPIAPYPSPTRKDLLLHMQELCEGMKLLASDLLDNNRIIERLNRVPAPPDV

[2] = target: T2, Serine/threonine-protein kinase Nek1 (Homo sapiens) (UniProt Q96PY6); conditions: at 0.1 µM
T2 sequence (whole entry): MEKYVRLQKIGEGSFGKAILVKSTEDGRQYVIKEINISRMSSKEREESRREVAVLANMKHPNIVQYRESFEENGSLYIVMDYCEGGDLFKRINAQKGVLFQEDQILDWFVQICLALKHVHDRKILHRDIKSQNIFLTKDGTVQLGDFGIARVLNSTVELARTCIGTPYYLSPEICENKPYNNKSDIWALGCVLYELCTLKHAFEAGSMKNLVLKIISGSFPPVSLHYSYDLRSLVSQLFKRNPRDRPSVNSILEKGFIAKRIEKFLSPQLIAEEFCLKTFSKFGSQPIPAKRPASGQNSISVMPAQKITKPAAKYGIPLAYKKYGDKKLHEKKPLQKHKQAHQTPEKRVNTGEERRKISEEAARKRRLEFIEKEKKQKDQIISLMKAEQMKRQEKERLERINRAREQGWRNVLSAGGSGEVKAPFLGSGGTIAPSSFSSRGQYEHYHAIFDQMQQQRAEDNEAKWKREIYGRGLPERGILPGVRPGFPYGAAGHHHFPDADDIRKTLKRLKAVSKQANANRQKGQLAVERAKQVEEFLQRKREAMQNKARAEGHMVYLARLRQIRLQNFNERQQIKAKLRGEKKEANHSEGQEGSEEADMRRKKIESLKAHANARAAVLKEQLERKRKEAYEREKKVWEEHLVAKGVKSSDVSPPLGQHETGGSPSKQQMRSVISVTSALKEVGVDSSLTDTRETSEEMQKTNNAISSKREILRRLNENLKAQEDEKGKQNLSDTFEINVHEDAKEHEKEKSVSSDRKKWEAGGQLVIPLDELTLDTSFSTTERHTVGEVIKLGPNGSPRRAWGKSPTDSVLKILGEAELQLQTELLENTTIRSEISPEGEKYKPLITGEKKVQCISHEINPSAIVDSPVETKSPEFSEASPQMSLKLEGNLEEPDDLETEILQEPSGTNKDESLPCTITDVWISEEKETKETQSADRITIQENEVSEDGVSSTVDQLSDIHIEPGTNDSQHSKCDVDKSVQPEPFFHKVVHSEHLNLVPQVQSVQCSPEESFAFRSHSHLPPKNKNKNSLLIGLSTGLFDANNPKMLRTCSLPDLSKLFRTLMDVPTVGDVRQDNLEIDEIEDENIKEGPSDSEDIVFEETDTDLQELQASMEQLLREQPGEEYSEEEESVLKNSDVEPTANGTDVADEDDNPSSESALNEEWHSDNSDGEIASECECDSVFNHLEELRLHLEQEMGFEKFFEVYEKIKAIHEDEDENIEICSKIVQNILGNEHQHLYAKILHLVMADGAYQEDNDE

[3] = target: T2, Serine/threonine-protein kinase Nek1 (Homo sapiens); conditions: at 1 µM
[4] = target: T3, Serine/threonine-protein kinase Nek2 (Homo sapiens) (UniProt P51955); conditions: at 0.1 µM
T3 sequence (whole entry): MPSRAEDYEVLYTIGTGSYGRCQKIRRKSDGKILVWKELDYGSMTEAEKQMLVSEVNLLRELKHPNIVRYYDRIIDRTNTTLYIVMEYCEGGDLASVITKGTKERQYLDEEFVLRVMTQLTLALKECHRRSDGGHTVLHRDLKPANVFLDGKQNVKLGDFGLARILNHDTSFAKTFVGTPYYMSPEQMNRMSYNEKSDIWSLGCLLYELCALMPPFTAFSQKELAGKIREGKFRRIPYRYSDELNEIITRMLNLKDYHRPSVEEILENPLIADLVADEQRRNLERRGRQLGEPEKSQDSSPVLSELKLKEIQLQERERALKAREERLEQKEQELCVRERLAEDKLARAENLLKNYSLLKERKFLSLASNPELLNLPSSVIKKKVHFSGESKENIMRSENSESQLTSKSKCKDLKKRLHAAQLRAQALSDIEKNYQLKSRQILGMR

[5] = target: T3, Serine/threonine-protein kinase Nek2 (Homo sapiens); conditions: at 1 µM
[6] = target: Serine/threonine-protein kinase Nek6 (Homo sapiens) (UniProt Q9HC98); conditions: at 0.1 µM
Sequence of Serine/threonine-protein kinase Nek6 (Homo sapiens) (Q9HC98 whole entry): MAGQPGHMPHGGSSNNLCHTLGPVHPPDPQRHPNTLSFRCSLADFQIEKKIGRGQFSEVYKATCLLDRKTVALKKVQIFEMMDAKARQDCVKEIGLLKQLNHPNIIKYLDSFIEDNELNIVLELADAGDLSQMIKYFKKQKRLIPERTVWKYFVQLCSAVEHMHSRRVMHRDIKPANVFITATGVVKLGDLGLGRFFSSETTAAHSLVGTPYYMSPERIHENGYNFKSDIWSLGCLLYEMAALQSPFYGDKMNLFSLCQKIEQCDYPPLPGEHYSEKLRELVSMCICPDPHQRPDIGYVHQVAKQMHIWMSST

[7] = target: Serine/threonine-protein kinase Nek6 (Homo sapiens) (UniProt Q9HC98); conditions: at 1 µM
[8] = target: Serine/threonine-protein kinase Nek7 (Homo sapiens) (UniProt Q8TDX7); conditions: at 0.1 µM
Sequence of Serine/threonine-protein kinase Nek7 (Homo sapiens) (Q8TDX7 whole entry, looked up): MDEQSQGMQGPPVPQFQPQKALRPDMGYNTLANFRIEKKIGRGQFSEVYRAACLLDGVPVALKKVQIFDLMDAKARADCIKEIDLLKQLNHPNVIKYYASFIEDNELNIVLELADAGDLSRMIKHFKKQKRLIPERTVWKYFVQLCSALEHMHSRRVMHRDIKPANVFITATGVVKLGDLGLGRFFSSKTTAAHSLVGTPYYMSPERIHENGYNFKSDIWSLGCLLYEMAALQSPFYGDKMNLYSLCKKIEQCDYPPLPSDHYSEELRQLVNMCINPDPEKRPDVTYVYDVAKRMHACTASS

[9] = target: Serine/threonine-protein kinase Nek7 (Homo sapiens) (UniProt Q8TDX7); conditions: at 1 µM
[10] = target: T4, Serine/threonine-protein kinase Nek9 (Homo sapiens) (UniProt Q8TD19); conditions: at 0.1 µM
T4 sequence (whole entry): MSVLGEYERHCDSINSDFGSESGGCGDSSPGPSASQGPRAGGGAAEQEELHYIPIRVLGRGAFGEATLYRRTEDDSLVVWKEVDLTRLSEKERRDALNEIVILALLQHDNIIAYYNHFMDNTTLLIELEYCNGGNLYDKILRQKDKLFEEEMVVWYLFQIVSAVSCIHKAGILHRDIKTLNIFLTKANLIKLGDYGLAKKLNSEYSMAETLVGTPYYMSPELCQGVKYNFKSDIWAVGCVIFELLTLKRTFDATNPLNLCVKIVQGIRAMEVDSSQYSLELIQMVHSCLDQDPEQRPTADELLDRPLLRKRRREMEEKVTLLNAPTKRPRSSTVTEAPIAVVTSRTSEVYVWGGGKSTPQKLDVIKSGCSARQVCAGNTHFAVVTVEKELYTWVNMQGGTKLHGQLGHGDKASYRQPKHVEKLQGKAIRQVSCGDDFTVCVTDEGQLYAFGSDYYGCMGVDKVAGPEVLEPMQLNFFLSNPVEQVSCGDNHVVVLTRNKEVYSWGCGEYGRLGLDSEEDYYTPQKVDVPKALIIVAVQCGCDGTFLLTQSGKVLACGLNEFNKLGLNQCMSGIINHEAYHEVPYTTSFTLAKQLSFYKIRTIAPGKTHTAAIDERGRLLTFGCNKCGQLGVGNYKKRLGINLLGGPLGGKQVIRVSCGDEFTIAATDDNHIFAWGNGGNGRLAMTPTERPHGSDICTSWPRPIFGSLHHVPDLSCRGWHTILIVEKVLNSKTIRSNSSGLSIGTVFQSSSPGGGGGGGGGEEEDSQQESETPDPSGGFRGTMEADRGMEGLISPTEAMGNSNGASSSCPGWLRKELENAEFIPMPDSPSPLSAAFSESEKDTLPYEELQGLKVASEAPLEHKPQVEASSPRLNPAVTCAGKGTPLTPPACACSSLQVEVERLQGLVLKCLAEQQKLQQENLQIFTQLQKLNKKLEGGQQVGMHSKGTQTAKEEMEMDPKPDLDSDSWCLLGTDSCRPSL

[11] = target: T4, Serine/threonine-protein kinase Nek9 (Homo sapiens); conditions: at 1 µM
[12] = target: Serine/threonine-protein kinase PLK1 (Homo sapiens) (UniProt P53350); conditions: at 0.1 µM
Sequence of Serine/threonine-protein kinase PLK1 (Homo sapiens) (P53350 whole entry): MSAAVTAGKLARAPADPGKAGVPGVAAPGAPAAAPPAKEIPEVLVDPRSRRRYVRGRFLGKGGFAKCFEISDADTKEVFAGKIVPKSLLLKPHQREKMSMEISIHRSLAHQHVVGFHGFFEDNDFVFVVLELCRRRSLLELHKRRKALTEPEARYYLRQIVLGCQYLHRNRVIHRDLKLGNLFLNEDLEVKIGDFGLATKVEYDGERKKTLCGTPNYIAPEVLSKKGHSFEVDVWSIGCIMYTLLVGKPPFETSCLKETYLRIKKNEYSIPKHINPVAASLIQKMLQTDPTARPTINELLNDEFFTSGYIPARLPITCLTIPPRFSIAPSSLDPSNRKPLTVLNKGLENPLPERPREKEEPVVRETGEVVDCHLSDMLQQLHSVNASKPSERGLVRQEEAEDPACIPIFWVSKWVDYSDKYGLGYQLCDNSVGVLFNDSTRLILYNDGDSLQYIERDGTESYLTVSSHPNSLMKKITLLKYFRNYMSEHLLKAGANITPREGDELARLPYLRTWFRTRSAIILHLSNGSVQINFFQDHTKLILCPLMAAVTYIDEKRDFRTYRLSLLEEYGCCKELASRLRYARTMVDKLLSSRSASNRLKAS

[13] = target: Serine/threonine-protein kinase PLK1 (Homo sapiens) (UniProt P53350); conditions: at 1 µM
[14] = target: T5, Dual specificity protein kinase TTK (Homo sapiens) (UniProt P33981); conditions: at 0.1 µM
T5 sequence (whole entry): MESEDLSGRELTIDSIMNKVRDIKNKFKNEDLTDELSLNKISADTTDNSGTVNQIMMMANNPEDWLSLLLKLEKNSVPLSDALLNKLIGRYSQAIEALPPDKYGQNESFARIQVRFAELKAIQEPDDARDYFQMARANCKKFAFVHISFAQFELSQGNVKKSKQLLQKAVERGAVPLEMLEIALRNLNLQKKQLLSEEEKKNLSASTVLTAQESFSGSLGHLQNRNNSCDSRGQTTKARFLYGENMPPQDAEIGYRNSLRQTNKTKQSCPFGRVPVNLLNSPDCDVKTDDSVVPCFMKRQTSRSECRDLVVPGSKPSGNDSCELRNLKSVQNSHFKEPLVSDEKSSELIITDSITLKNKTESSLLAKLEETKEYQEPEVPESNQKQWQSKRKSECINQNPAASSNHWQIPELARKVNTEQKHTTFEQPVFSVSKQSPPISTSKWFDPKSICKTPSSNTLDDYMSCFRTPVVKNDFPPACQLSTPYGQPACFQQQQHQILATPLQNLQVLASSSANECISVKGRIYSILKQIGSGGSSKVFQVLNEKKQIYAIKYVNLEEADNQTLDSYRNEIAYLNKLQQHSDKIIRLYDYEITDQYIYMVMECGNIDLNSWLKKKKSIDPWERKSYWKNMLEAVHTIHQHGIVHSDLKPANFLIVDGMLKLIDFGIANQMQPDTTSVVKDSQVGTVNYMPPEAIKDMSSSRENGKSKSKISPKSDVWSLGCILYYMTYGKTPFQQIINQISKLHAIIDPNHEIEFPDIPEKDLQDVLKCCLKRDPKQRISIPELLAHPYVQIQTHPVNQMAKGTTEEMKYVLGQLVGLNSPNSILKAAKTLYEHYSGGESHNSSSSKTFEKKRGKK

[15] = tested on: T6, Receptor-type tyrosine-protein kinase FLT3 (Homo sapiens), P36888 [D835Y]; conditions: at 1 µM
T6 sequence (whole entry): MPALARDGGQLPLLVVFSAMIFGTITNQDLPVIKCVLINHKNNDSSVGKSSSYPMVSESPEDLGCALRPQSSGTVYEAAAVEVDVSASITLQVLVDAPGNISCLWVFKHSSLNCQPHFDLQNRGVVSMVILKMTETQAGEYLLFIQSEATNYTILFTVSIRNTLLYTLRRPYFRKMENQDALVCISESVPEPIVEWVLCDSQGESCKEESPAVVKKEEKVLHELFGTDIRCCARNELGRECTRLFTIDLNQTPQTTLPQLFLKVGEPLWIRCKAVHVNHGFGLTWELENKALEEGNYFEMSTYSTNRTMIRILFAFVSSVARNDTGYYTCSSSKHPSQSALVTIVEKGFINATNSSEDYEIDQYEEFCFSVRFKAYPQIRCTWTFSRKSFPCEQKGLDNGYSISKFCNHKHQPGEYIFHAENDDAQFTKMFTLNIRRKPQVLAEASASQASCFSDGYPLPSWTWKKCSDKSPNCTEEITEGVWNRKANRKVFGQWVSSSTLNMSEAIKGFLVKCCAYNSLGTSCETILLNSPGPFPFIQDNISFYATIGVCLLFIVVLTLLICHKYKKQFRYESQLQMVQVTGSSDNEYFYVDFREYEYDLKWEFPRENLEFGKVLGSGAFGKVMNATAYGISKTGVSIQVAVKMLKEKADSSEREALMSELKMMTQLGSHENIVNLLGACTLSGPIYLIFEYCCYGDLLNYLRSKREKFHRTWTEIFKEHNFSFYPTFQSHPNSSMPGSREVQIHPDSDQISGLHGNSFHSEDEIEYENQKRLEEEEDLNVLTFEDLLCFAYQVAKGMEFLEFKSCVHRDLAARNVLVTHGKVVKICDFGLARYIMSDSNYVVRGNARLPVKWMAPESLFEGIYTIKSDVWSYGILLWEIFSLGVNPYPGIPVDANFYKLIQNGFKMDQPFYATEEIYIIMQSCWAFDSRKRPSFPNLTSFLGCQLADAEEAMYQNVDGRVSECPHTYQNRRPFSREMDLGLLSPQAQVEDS

[16] = target: Vascular endothelial growth factor receptor 3 (Homo sapiens) (UniProt P35916); conditions: at 0.1 µM
Sequence of Vascular endothelial growth factor receptor 3 (Homo sapiens) (P35916 whole entry): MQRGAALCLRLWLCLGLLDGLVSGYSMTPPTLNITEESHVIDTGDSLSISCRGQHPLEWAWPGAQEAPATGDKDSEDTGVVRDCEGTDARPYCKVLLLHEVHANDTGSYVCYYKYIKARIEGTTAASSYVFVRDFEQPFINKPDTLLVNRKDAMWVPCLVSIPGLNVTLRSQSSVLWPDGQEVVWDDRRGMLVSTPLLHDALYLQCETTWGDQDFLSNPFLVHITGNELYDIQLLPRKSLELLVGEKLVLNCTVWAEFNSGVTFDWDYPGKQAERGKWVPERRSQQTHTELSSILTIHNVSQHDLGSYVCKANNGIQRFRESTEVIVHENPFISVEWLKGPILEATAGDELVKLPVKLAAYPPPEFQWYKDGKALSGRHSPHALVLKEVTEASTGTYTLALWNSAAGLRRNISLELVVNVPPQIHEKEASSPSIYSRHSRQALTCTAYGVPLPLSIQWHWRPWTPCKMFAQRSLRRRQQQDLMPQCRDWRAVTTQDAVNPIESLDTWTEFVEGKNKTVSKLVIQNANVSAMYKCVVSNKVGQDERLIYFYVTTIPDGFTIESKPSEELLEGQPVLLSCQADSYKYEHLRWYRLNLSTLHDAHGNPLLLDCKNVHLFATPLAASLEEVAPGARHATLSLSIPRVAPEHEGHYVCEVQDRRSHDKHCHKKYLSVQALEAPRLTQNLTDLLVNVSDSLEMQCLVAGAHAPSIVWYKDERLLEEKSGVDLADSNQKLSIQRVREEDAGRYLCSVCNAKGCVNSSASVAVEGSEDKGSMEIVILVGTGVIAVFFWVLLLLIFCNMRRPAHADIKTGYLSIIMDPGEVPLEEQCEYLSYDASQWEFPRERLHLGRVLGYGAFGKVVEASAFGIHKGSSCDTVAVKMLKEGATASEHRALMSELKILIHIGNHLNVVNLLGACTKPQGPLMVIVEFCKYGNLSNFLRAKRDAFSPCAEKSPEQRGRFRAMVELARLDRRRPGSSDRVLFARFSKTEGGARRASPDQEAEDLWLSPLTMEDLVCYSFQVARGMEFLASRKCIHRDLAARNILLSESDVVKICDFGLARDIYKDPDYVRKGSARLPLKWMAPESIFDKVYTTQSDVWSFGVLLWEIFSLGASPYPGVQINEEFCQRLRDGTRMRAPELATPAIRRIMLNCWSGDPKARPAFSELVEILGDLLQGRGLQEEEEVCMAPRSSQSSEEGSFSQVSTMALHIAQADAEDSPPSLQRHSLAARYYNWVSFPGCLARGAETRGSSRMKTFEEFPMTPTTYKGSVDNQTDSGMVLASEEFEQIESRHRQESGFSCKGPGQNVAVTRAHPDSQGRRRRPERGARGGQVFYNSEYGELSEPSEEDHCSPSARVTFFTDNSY

[17] = target: Vascular endothelial growth factor receptor 3 (Homo sapiens) (UniProt P35916); conditions: at 1 µM
[18] = target: Macrophage colony-stimulating factor 1 receptor (Homo sapiens) (UniProt P07333); conditions: at 0.1 µM
Sequence of Macrophage colony-stimulating factor 1 receptor (Homo sapiens) (P07333 whole entry): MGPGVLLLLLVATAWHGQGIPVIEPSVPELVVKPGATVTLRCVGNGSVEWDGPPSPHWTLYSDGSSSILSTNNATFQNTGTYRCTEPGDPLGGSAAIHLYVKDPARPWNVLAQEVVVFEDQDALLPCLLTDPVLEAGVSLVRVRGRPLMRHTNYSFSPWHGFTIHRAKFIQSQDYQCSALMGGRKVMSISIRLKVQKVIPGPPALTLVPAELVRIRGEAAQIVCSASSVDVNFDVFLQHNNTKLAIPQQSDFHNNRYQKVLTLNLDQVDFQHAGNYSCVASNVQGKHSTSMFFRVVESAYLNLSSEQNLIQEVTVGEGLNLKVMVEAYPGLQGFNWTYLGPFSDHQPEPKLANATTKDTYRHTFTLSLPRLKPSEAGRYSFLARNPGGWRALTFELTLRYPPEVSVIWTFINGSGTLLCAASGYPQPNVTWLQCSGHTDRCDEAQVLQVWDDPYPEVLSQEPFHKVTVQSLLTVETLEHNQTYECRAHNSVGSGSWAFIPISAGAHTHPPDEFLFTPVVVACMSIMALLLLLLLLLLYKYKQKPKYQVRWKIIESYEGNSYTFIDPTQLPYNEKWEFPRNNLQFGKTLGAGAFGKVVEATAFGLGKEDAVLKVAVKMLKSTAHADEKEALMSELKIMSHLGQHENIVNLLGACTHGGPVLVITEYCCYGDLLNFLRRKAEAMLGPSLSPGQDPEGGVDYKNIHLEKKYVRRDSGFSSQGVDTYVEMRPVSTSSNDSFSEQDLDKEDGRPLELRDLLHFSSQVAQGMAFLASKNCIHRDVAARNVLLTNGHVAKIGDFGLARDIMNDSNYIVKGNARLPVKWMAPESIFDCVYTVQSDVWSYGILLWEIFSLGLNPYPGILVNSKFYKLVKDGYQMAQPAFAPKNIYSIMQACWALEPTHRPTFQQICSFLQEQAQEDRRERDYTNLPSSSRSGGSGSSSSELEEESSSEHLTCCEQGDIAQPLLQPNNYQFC

[19] = target: Macrophage colony-stimulating factor 1 receptor (Homo sapiens) (UniProt P07333); conditions: at 1 µM
[20] = target: Tyrosine-protein kinase Fyn (Homo sapiens) (UniProt P06241); conditions: at 0.1 µM
Sequence of Tyrosine-protein kinase Fyn (Homo sapiens) (P06241 2-537 limits assumed): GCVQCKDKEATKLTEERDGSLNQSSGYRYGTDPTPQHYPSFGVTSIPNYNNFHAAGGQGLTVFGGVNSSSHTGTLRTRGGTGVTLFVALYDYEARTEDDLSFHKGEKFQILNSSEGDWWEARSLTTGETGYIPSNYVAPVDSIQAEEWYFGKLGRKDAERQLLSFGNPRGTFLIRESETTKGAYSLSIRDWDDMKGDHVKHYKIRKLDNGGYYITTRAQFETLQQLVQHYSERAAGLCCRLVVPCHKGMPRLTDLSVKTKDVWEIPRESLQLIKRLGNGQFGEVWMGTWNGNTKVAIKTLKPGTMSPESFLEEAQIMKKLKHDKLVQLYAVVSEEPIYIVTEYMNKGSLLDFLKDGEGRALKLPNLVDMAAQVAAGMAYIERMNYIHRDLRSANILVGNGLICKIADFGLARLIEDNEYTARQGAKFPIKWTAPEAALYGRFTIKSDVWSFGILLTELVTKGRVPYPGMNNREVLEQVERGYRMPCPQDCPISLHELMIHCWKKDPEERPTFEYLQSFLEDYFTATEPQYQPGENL

Structure (SMILES) | inhibition [1] [%] | inhibition [2] [%] | inhibition [3] [%] | inhibition [4] [%] | inhibition [5] [%] | inhibition [6] [%] | inhibition [7] [%] | inhibition [8] [%] | inhibition [9] [%] | inhibition [10] [%] | inhibition [11] [%] | inhibition [12] [%] | inhibition [13] [%] | inhibition [14] [%] | inhibition [15] [%] | inhibition [16] [%] | inhibition [17] [%] | inhibition [18] [%] | inhibition [19] [%] | inhibition [20] [%]
COc1cc(/C=N/Nc2ncnc3[nH]ncc23)ccc1O | 96.3 | 3.25 | 12 | 3.52 | 4.62 | 4.45 | 5.85 | 4.07 | 5.51 | 0.45 | 7.86 | 0.7 | 7.67 | 4.54 | 34 | 2.46 | 26.1 | 7.59 | 34.4 | 8.72
CCN1CCC(CC(=O)Nc2n[nH]c3nnc(-c4cccc(F)c4F)cc23)CC1 | 4.56 | 1.55 | 1.21 | 2.78 | 1.49 | 2.04 | 2.93 | 2.55 | 1.27 | 0.14 | -3.93 | 2.14 | -0.76 | 4.15 | -2.23 | 1.01 | 1.82 | -1.12 | 5.72 | -0.21
